# Measurements reported in PubChem BioAssay AID902 (National Center for Advancing Translational Sciences (NCATS), 2007).
# Screen size: about 130,000 compounds; about 1,900 (1.5%) were called active. About 5% were inconclusive and are not listed. Many of the other results were omitted from the sample, so actives are more common in it than they were. Values without a mark were called inactive. Calls come from the whole dose curve; as a rule, active = well fitted cell-killing curve with a large enough effect; inconclusive = small, poorly fitted or top-dose-only effect; inactive = no such curve, though single readings can be large or run the other way.
# Test: qHTS Screen for Compounds that Selectively Target Cancer Cells with p53 Mutations: Cytotoxicity of p53ts Cells at the Nonpermissive Temperature; note: nearly all actives have a fitted effect of over 55% in size
# Settings: H1299-p53A138V viability at 39C, ATP luminescence, 24 h; series mostly up to 46.1 µM; activity change, negative = cell killing: at the top concentration
# % is set by controls: 0 for no effect and ±100 for the full control effect; potency is the fitted concentration of half-maximal effect.
SMILES,"activity change, negative = cell killing",Potency
Cc1ccc(NC(=O)c2nc(S(=O)(=O)Cc3cccc(C)c3)ncc2Cl)cc1,,10 µM (active)
CN(C)c1ccc(-c2nc(NCCN3CCOCC3)c3ccccc3n2)cc1,,12.6 µM (active)
CC(=O)Nc1ccc(S(=O)(=O)N2CCN(C(=O)c3ccccc3F)CC2)cc1,3.21%,
Cc1oc2ccc(O)c(CN3CCOCC3)c2c1C(=O)Nc1cccc(Cl)c1C,13.2%,
Fc1ccc2nc(N3CCCCC3)sc2c1,7.22%,
Cc1cccc(Cn2c(SCc3ccc(C(=O)N4CCC(C)CC4)cc3)nc3ccncc32)c1,-13.4%,
CCOc1ccc(C2C(C(=O)NC)=C(C)Nc3nc4ccccc4n32)cc1OC (stereo unspecified),8.77%,
COc1cccc(C(=O)Nc2ccc3nc4n(c(=O)c3c2)CCCCC4)c1,-25.8%,
O=C(NCCCN1CCN(C2CCCCC2)CC1)Nc1ccccc1C(F)(F)F,-4.39%,
CCOc1ccc(-n2c(C)nc3c(cnn3-c3ccc(C)cc3)c2=O)cc1,6.42%,
Cc1oc2ccc(O)c(CN3CCC(C)CC3)c2c1C(=O)Nc1ccccc1,-26.7%,
OCCN1CCN(CC/C=C2\c3ccccc3Sc3ccc(C(F)(F)F)cc32)CC1,,15.8 µM (active)
Cc1ccc(N2CC(NC(=O)Cc3cccs3)CC2=O)cc1 (stereo unspecified),13.4%,
CCc1nn(CC(=O)Nc2cc(C)cc(C)c2)c(=O)c2cc3sccc3n12,-9.46%,
CC(C)c1ccc(NC(=O)c2ccc3c(O)c(S(=O)(=O)c4ccccc4)c(=O)[nH]c3c2)cc1,,6.31 µM (active)
COc1ccc2cc(-c3nc(Cl)c4c5c(sc4n3)CC(C)CC5)c(=O)oc2c1 (stereo unspecified),8.48%,
Cc1oc2ccc(O)c(CN3CCCCC3)c2c1C(=O)Nc1cccc(C(F)(F)F)c1,,12.6 µM (active)
COc1ccc(C2C(C(C)=O)=C(O)C(=O)N2Cc2cccnc2)cc1 (stereo unspecified),14.7%,
COc1ccc(CCNC(=O)c2cc3cccc4c3n2CC(C)S4)c(OC)c1OC (stereo unspecified),5.11%,
COc1ccc(-c2nc(S(=O)(=O)c3ccccc3)c(N3CCCCC3)o2)cc1,12.8%,
COc1ccc(CCNC(=O)c2cc(-c3ccc4c(c3)OCO4)on2)cc1OC,-2.99%,
CCOc1ccc(NC(=O)CN(Cc2ccccc2)S(=O)(=O)c2ccc(Cl)cc2)cc1,-8.08%,
CCC(=O)NC(=Nc1nc2ccccc2s1)NC(=O)CC,,10 µM (active)
COc1ccc(Nc2cc(C(=O)NCCCN(C)c3ccccc3)c3ccccc3n2)c(OC)c1,-2.35%,
CCCc1[nH]nc2c1C(c1ccc(Br)s1)C(C#N)=C(N)O2 (stereo unspecified),119%,
Cc1ccc(C(=O)N2CCCCCC2)cc1Br,5.68%,
